Compound activity: PubChem BioAssay, National Center for Advancing Translational Sciences (NCATS)
FMDV inh – antivirals against foot and mouth disease virus | FMDV antiviral cell-based qHTS | Potency, µM (series often up to 57.9 µM), without a hit: at the highest dose activity change, negative = inhibition, usual class: inhibitors | 410,000 tested, 1.2% active; calls by dose curve; tested in HEK293T cells; further: read-out not given here; potency means the concentration at half of the fitted maximal effect; nearly all actives have a fitted effect of over 45% in size
Marburg entry inh – inhibitors of Marburg virus binding or cell entry; Marburg virus pseudotyped entry inhibition, cell reporter; Potency, µM (doses to about 37.8 µM), inactives show top-dose activity change, negative = inhibition, hits mostly inhibitors; 300,000 tested, 1.8% active; AID 540276; calls by dose curve; tested in HEK293 cells; further: potency means the concentration at half of the fitted maximal effect
HCMV inh – inhibitors of human cytomegalovirus. HFF cells, HCMV-luciferase reporter, 72 h; stronger effect = lower value. activity change, negative = inhibition, % at 57.5 µM. 410,000 tested, 4.5% active. AID 1259415; in the data active means activity change below about -60%; inconclusive means no clear call, values can overlap the other calls; inactive means above about -39%
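HFF cells seeded 16 h at 37C, treated with compounds, infected with luciferase-reporter HCMV at MOI 1 PFU/cell; luciferase read at 72 h post infection, normalized to buffer-only and Salinomycin controls.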
VACV Venus inh – inhibitors of vaccinia virus (Venus reporter); Vaccinia virus Venus reporter expression, fluorescence; Potency, µM (series often up to 36.5 µM), for the others: at the highest dose activity change, negative = inhibition, usual class: inhibitors; 330,000 tested, 0.46% active; AID 720580; calls by dose curve; tested in A549 cells; further: potency means the concentration at half of the fitted maximal effect; nearly all actives have a fitted effect of over 30% in size
VACV mCherry inh – inhibitors of vaccinia virus infection (mCherry reporter signal); Vaccinia virus mCherry reporter infection, fluorescence; Potency, µM (titrated, usually from 36.5 µM), for inactives: at the highest dose activity change, negative = inhibition, actives largely listed as inhibitors; 310,000 tested, 0.63% active; AID 720579; calls by dose curve; tested in A549 cells; further: potency means the concentration at half of the fitted maximal effect; nearly all actives have a fitted effect of over 35% in size
Lassa entry inh – Lassa virus entry inhibition; Lassa virus pseudotype entry inhibition, cell reporter; Potency, µM (highest dose often 37.9 µM), without a hit: at the top dose activity change, negative = inhibition, most hits filed as inhibitors; 300,000 tested, 1.2% active; AID 540256; calls by dose curve; tested in HEK293 cells; further: potency means the concentration at half of the fitted maximal effect; nearly all actives have a fitted effect of over 50% in size
An asterisk follows results filed as active; i = inactive; ? = inconclusive; . = no result shown; [ ] = dose if it differs, or a comment. The list is not random: actives were taken first. Their share in the collection is about 6.5%. On the % scale 0 is the no-effect control and ±100 the full control effect.

SMILES	FMDV inh	Marburg entry inh	HCMV inh	VACV Venus inh	VACV mCherry inh	Lassa entry inh
O=C(c1cnccn1)N1CC(=O)N2[C@H](C1)[C@@H](c1ccc(Br)cc1)[C@@H]2CO	.	.	-4	.	.	.
CCN1CCN(Cc2ccc(NC(=O)c3cc(NC(=O)C(=O)c4c[nH]c5ccccc45)cc(OC)c3)cc2C(F)(F)F)CC1	?	.	-101*	10µM*	?	.
CN(C)c1ccc(Sc2ccc3nc(N)nc(N)c3c2)cc1	-30%	.	-92*	5µM*	4.5µM*	.
Cc1ccc(C)c(-n2nnc(-c3nc(-c4ccccc4C)no3)c2C)c1	35%	.	2	-4%[7.34 µM]	-7%[7.34 µM]	-13%[46.1 µM]
CC1CCCN(CCOCCOc2ccc(Br)cc2Cl)C1 (stereo not given)	?	16µM*	-64*	-23%	i	?
CC(C)CN=Cc1c(O)c([N+](=O)[O-])cc2oc3c(c12)CCCC3	32µM*	?	12	-17%	i	-16%
CC1(C)CC(N2CCCC2)=CC(=[N+]2CCCCC2)C1	?	?	-93*	.	.	?
c1ccc(C[C@H]2CNCCN2CCc2cccc3ccccc23)cc1	-22%	.	-23	-19%	-5%	.
O=C(Nc1cccc(-c2cnc3ccccc3n2)c1)c1cccc(NC(=O)c2ccco2)c1	?	12µM*	133	.	.	?
COc1cc(-c2cnc3c(NC=O)cc(-c4cccc(C(=O)NCCN(C)C)c4)cn23)cc(OC)c1OC	-18%	.	37	-7%	-9%	.
CCOC(=O)[C@]12Cc3ccsc3[C@H]1N(Cc1ccccc1)C(=O)c1ccccc12	?	.	2	?	?	.
Cc1c(CC(=O)NCCc2ccc(Cl)cc2)c(=O)oc2c(C)c3occ(C(C)(C)C)c3cc12	-18%	11%[46.1 µM]	-68*	-12%	-21%	14%[46.1 µM]
COc1ccc(Nc2oc(COc3ccccc3OC)nc2C#N)cc1	11%	?	-80*	-3%	-12%	?
CCCC[C@]12Cc3cc(OC)c(OC)cc3[C@H](O1)c1c(cc(-c3ccccc3)oc1=O)O2	.	-25%[14.2 µM]	.	.	.	.
CC(C(=O)N(C)C1CCS(=O)(=O)C1)N1C(=O)/C(=C/c2ccc(F)cc2)SC1=S (stereo not given)	-8%	.	?	.	.	.
Cc1cc(C2(c3ccc(O)c(C)c3)OC(=O)c3ccccc32)ccc1O	10%	?	-29	-6%	-24%	-3%
O=C(Cn1c(=O)nc(-c2ccccc2F)c2cc(Cl)ccc21)N1CCN(c2ccccc2F)CC1	-5%	.	21	-13%	-20%	-2%[46.1 µM]
Cn1sc2ccccc2c1=O	0%	.	-1	-13%	-15%	.
CCn1c(SCC(=O)c2[nH]c(C)c(C(C)=O)c2C)nnc1-c1ccncc1	.	2%	5	-6%	-9%	-1%
COc1ccccc1N1CCN(C(=O)C2CCCN(c3ncnc4c3nc3n4CCCCC3)C2)CC1 (stereo not given)	?	?	7	-21%	-2%	?
COc1cc([C@H](O)C(=O)O)ccc1O	.	8%	.	.	.	.
C=C(C)COc1ccc(-c2[nH]ncc2Oc2cccc(OC)c2)c(O)c1	23%	-30%	?	?	?	1.6µM*
CC1(Cc2ccc(OC(F)(F)F)cc2)C(=O)Nc2ccc(S(=O)(=O)NC3CCCCC3)cc21 (stereo not given)	-1%	.	-99*	?	?	.
Nc1ccc(/C=C/c2cccc3cccnc23)cc1	.	.	.	-21%	-8%	.
O=C1OC(/C(=C\Nc2cc(Cl)ccc2O)[N+](=O)[O-])c2ccccc21 (stereo not given)	-27%	?	-77*	-22%	?	19%
SMILES	FMDV inh	Marburg entry inh	HCMV inh	VACV Venus inh	VACV mCherry inh	Lassa entry inh
Cc1ccc2[nH]c(C)c(/C=C/c3cc[n+](C)cc3)c2c1	-26%	8.9µM*	-100*	227%	?	3.2µM*
CCN1C(=O)C(Cc2nc3ccccc3c(=O)n2-c2ccccc2)c2cc(Br)ccc21 (stereo not given)	?	?	-70*	-11%	-25%	-14%[46.1 µM]
CCOC(=O)Cc1csc(NC(=S)NC(=O)c2ccc(F)cc2)n1	-20%	16%	-62*	-4%	-5%	-13%
CCc1cccc2c(N=O)c(O)[nH]c12	-24%	29%	-11	-21%	-28%	-4%
C(=N\Nc1nc2ccccc2[nH]1)/c1ccncc1	0%	?	24	0%	?	?
O=C(O)c1cccc(-n2sc3ccccc3c2=O)c1	9%	.	-61*	-12%	-3%	.
CCCNC(=O)C1(C)CCCN(C(=O)c2cccnc2Oc2ccccc2)C1 (stereo not given)	-1%	.	7	-2%	4%	.
CC(=O)Nc1ccccc1-c1nc2ccccc2n(CC(=O)Nc2ccc(C)c(Cl)c2)c1=O	-23%	-10%[46.1 µM]	15	?	?	?
CNC(=O)COc1ccccc1C(=O)Nc1ccccc1	.	.	.	-9%	0%	.
COc1ccccc1-c1noc(-c2ccc(NC(C)C)c([N+](=O)[O-])c2)n1	8%	0%[46.1 µM]	52	-10%	-18%	?
CC(=O)OCC1OC(OC2C[C@]3(C)C(CC(O)C4C([C@](C)(CCC=C(C)C)OC5OC(CO)C(O)C(O)C5O)CC[C@]43C)[C@@]3(C)CCC(O)C(C)(C)C23)C(O[C@@H]2OC(C)C(O)C(O)C2O)C(O)C1O (stereo not given in full)	-23%	.	.	0%	-17%	.
N/C(=N\OC(=O)c1cc(Cl)ccc1Cl)c1ccccn1	-15%	4.1µM*	-15	.	.	6.5µM*
CC(=O)c1cccc(NC(=O)c2ccccc2N(Cc2ccccc2)S(C)(=O)=O)c1	-8%	.	-17	.	.	.
CCN(CC)C(=O)c1nn(-c2ccccc2)c2c1C1CCC2(C)C1(C)C (stereo not given)	-24%	?	-95*	-11%	-4%	?
CC(NC(=O)Nc1nnc(C(F)(F)F)s1)(C(F)(F)F)C(F)(F)F	?	?	-98*	2.5µM*	4µM*	3.5µM*
COc1ccc(OCC(O)Cn2c(=N)n(Cc3ccccc3)c3ccccc32)cc1 (stereo not given)	?	4.1µM*	-38	.	.	?
CCOc1ccc(CCNC(=O)c2cccc(N3CCCC3=O)c2)cc1OCC	-2%	-13%	-79*	-13%	-17%	-10%
O=C(O)c1cccc2c1C(=O)c1ccc(-c3ccc(F)cc3OCc3ccccc3)cc1S2(=O)=O	39%	.	.	-7%	-2%	.
CCn1c(=O)c(C(=O)CN(C)Cc2ccc(F)cc2)c(N)n(Cc2ccccc2)c1=O	-28%	10µM*	-31	-10%	-3%	-34%
CCn1c(-c2ccccc2F)nc2cc(NC(C)=O)cc(C(=O)N(C)Cc3ccccn3)c21	-12%	.	.	-24%	i	.
CCOC(=O)CN1C(=O)[C@]2(OC[C@@H]3Cc4ccccc4[C@H]3C=C2C)c2ccccc21	.	-22%[14.2 µM]	.	.	.	.
Cc1ccc(NC(=S)Nc2cccnc2)c(S(=O)(=O)N2CCCCC2)c1	-19%	?	-75*	-4%	-2%	?
CC(=O)N(Cc1ccc(F)cc1)C1=C(NCCc2ccccc2)C(=O)c2ccccc2C1=O	25µM*	?	-100*	3.2µM*	2.8µM*	7.1µM*
CCc1ccc(CN(C(=O)COc2c(C)cccc2C)C2CCS(=O)(=O)C2)cc1 (stereo not given)	14%	.	-109*	.	.	.
O=C(COC(=O)C12CC3CC(CC(Br)(C3)C1)C2)NCc1ccco1	.	.	.	-11%	-1%	.
CCOC(=O)N1CCC(N2Cc3cccc(C(=O)Nc4ccc(CC)cc4)c3C2=O)CC1	-15%	?	65	.	.	-16%
